Data on eight compounds can be found in PubChem BioAssay (NCI).

About 83,000 compounds went through this panel and 20% of them were active in at least one assay; those are over-represented in the sample as a whole.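 Step 1: grow cells in 96-well plates. Step 2: add test compound at a single concentration. Step 3: incubate 48 h. Step 4: record percent growth.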 A number with no mark means an inactive call. The source made the active and inactive calls. Rule for the calls: active = growth percent below 10; inactive = the rest.

Some test systems named below: DU-145 prostate; K-562 leukemia; MALME-3M melanoma; MDA-MB-231 breast; RXF 393 renal; SF-268 CNS; SF-295 CNS; UACC-257 melanoma; M14 melanoma; HCT-15 colon; HT29 colon; SNB-75 CNS; SNB-19 CNS; U251 CNS; PC-3 prostate; SK-MEL-5 melanoma; UACC-62 melanoma; LOX IMVI melanoma; SK-MEL-28 melanoma.
Holding throughout (assay): NCI-60 one-dose screen, 48 h (100 = growth as untreated, 0 = no growth, -100 = all killed)
What all share (conditions): 10 µM unless noted

Turning to `O=C(CN1CCN(c2cc3c(cc2F)c(=O)c(C(=O)O)cn3C2CC2)CC1)Nc1nc(-c2ccc(Cl)cc2)cs1`, the growth in the assay with DU-145 prostate was 32%; in the assay on K-562 leukemia it was 25.3%; in the assay with MALME-3M melanoma, 31.6%; in the assay on MDA-MB-231 breast, 24.6%; in the assay with RXF 393 renal it was 23.3%; with SF-268 CNS it was 29.7%. The growth in the assay with SF-295 CNS was 10.8%; with UACC-257 melanoma, 7.83% (active); in the assay with M14 melanoma, 27.5%; in the assay with HCT-15 colon, 15.7%; in the assay on HT29 colon, 10.4%; with SNB-75 CNS, 32.6%. Moreover, the growth is 22.5% with SNB-19 CNS; 8.26% (active) with U251 CNS; 17.7% in the assay with PC-3 prostate; 10.4% in the assay on SK-MEL-5 melanoma; 20.1% in the assay on UACC-62 melanoma; -42.4% (active) in the assay on LOX IMVI melanoma. Also, the growth in the assay with SK-MEL-28 melanoma was 42.6%.

Consider `C=C1CCC2C3(C)COC(c4cccc(Cl)c4)OC3CCC2(C)C1/C=C/C1=CCOC1=O` (configuration not stated), for which the growth is 79.1% with DU-145 prostate; 24.3% in the assay on K-562 leukemia; 84.6% in the assay with MALME-3M melanoma; 80.1% in the assay with MDA-MB-231 breast; 80.9% in the assay with RXF 393 renal; 83.7% in the assay with SF-268 CNS. The growth was 45.7% with SF-295 CNS; 57.4% in the assay with UACC-257 melanoma; 83.6% in the assay on M14 melanoma; 59.1% with HCT-15 colon; 56.9% with HT29 colon; 86.5% in the assay with SNB-75 CNS. Moreover, the growth in the assay on SNB-19 CNS is 77.3%; in the assay with U251 CNS, 69.4%; with PC-3 prostate it was 44.2%; in the assay on SK-MEL-5 melanoma, 35%; in the assay on UACC-62 melanoma it was 62.6%; in the assay with LOX IMVI melanoma it was 52.1%. Also, the growth with SK-MEL-28 melanoma is 78.8%.

For the compound `CS(=O)CCCCCN=C=S` (configuration not stated), the growth is 9.76% (active) in the assay on DU-145 prostate; -0.259% (active) with K-562 leukemia; -11.5% (active) with MALME-3M melanoma; 9.17% (active) in the assay with MDA-MB-231 breast; -34.7% (active) in the assay on RXF 393 renal; 8.94% (active) in the assay with SF-268 CNS. Moreover, the growth was 51% with SF-295 CNS; -6.89% (active) with UACC-257 melanoma; 8.73% (active) in the assay with M14 melanoma; -16.9% (active) in the assay with HCT-15 colon; -13.3% (active) in the assay with HT29 colon; 29.5% with SNB-75 CNS. Besides, the growth in the assay with SNB-19 CNS is 28%; in the assay on U251 CNS, 9.01% (active); in the assay on PC-3 prostate, 32.4%; in the assay on SK-MEL-5 melanoma, 12.1%; with UACC-62 melanoma, -8.14% (active); in the assay with LOX IMVI melanoma it was -38.7% (active). The growth in the assay on SK-MEL-28 melanoma was 6.92% (active).

For `NC(=S)N/N=C/c1cc(-c2cccc(N)c2)ccn1`, the growth in the assay with DU-145 prostate is 28.1%; with K-562 leukemia, 14.9%; with MALME-3M melanoma it was 15.6%; with MDA-MB-231 breast, 57.6%; in the assay on RXF 393 renal, 34.5%; with SF-268 CNS it was 21.2%. Also, the growth in the assay on SF-295 CNS is 9.47% (active); in the assay on UACC-257 melanoma, 29.3%; in the assay on M14 melanoma it was 1.75% (active); in the assay with HCT-15 colon it was 23.8%; with HT29 colon, 34.8%; with SNB-75 CNS, 35.1%. The growth was 42.9% in the assay on SNB-19 CNS; 16.1% in the assay on U251 CNS; 58.8% with PC-3 prostate; 8.97% (active) with SK-MEL-5 melanoma; -2.21% (active) in the assay with UACC-62 melanoma; 15.6% with LOX IMVI melanoma. In addition, the growth with SK-MEL-28 melanoma is 52.1%.

As to `Clc1ccc(-c2nnc(COc3ccccc3Cl)o2)cc1`, the growth with DU-145 prostate was 95.6%; in the assay on K-562 leukemia, 74.7%; with MALME-3M melanoma, 72.4%; in the assay with MDA-MB-231 breast, 67.4%; with RXF 393 renal, 46.9%; with SF-268 CNS, 75.5%. In addition, the growth is 89.8% in the assay on SF-295 CNS; 80.6% with UACC-257 melanoma; 76.4% with M14 melanoma; 81% in the assay with HCT-15 colon; 71% in the assay with HT29 colon; 2.45% (active) in the assay with SNB-75 CNS. Further, the growth with SNB-19 CNS was 86.7%; in the assay on U251 CNS, 60.3%; in the assay on PC-3 prostate, 89.1%; in the assay with SK-MEL-5 melanoma, 91.4%; in the assay with UACC-62 melanoma, 79.7%; with LOX IMVI melanoma, 81.5%. Besides, in the assay on SK-MEL-28 melanoma, the growth was 85.1%.

Take `CC[n+]1ccc2c(c1)C(=O)c1nccc3c1c-2nc1ccccc13`: the growth in the assay with DU-145 prostate was -10.9% (active); in the assay with K-562 leukemia, 20%; with MALME-3M melanoma, -85.5% (active); in the assay with MDA-MB-231 breast it was -8.92% (active); with RXF 393 renal, -2.9% (active); in the assay on SF-268 CNS it was -16.4% (active). Moreover, the growth was -27.6% (active) in the assay with SF-295 CNS; -8.02% (active) in the assay with UACC-257 melanoma; -16.3% (active) in the assay on M14 melanoma; 48.5% with HCT-15 colon; 10% in the assay with HT29 colon; -75.2% (active) in the assay on SNB-75 CNS. The growth is -70.5% (active) with SNB-19 CNS; -60% (active) with U251 CNS; 3.26% (active) in the assay with PC-3 prostate; -28.3% (active) in the assay on SK-MEL-5 melanoma; -57.7% (active) with UACC-62 melanoma; -3.96% (active) with LOX IMVI melanoma. Moreover, the growth with SK-MEL-28 melanoma is 1.07% (active).

For `O=C1c2cc3c(cc2-c2c1c1cc(Cl)c(Cl)cc1c(=O)n2CCCn1ccnc1)OCO3`, the growth is 8.73% (active) in the assay with DU-145 prostate; 16.3% with K-562 leukemia; 23.2% with MALME-3M melanoma; 41.4% with MDA-MB-231 breast; 3.03% (active) with RXF 393 renal; 17.7% in the assay on SF-268 CNS. Moreover, the growth in the assay with SF-295 CNS was -17.4% (active); in the assay with UACC-257 melanoma it was -17.1% (active); in the assay on M14 melanoma, -11.1% (active); in the assay on HCT-15 colon, 13%; in the assay with HT29 colon, -8.33% (active); in the assay on SNB-75 CNS, 9.95% (active). The growth was 13.4% in the assay with SNB-19 CNS; -9.41% (active) in the assay on U251 CNS; 25.3% in the assay with PC-3 prostate; -9.98% (active) in the assay on SK-MEL-5 melanoma; -38.1% (active) in the assay on UACC-62 melanoma; -53.6% (active) with LOX IMVI melanoma. The growth in the assay with SK-MEL-28 melanoma was 44.3%.

For `O=C(Nc1ccc(Nc2cc(Nc3ccccc3)ncn2)cc1)Nc1cc(C(F)(F)F)ccc1F`, the growth in the assay on DU-145 prostate is 65.7%; with K-562 leukemia, 56.1%; in the assay on MALME-3M melanoma, 85.9%; in the assay on MDA-MB-231 breast, 56.9%; with RXF 393 renal, 61.2%; in the assay with SF-268 CNS it was 94.6%. For the same compound, the growth with SF-295 CNS was 84.2%; in the assay with UACC-257 melanoma, 73.6%; with M14 melanoma it was 57.4%; in the assay on HCT-15 colon it was 70.9%; in the assay on HT29 colon, 58.4%; in the assay on SNB-75 CNS it was 57.1%. Also, the growth with SNB-19 CNS is 87.4%; with U251 CNS, 64.2%; in the assay on PC-3 prostate, 55.8%; with SK-MEL-5 melanoma, 82%; in the assay on UACC-62 melanoma, 65.8%; in the assay on LOX IMVI melanoma, 63.6%. In the assay on SK-MEL-28 melanoma, the growth was 71.9%.
